Test results published in PubChem BioAssay AID492953 (The Scripps Research Institute Molecular Screening Center, 2010).
Out of some 340,000 compounds screened, about 4,200 (1.2%) were called active. The list comes from a sample in which actives are over-represented; it also holds similar structures and randomly drawn compounds. A number with no mark means an inactive call.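 How the source made its calls: active means inhibition above the mean of all tested compounds plus 3 SD (cut at about 24% in these data); inactive means the rest.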

target: Platelet-activating factor acetylhydrolase IB subunit alpha2 (Homo sapiens) (UniProt P68402); assay: inhibition of PAF acetylhydrolase 1b subunit 2 – biochemical, fluorescence polarization, human, primary screen (AID 492953); details: recombinant PAFAH1B2, FP-rhodamine activity probe, at 3.39 µM, active compounds read high;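 further: 0% = enzyme with DMSO and 100% = wells lacking PAFAH1B2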
Sequence (P68402 whole entry, looked up): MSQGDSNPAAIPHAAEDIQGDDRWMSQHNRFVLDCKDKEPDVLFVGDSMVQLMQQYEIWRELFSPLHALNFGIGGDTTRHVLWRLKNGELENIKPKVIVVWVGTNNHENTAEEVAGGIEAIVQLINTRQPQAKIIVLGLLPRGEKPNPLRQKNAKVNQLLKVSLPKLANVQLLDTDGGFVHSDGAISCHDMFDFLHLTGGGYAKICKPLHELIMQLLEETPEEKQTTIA

Compound | inhibition
COc1ccc(CC(NC(C)=O)C(=O)NC2CCN(C(=O)Nc3ccc(C#N)cc3)CC2)cc1OC (stereo not drawn) | 2.86%
Nc1cc(N)nc(SCc2ccc(Cl)cc2)n1 | 24.1%
C=CCNC(=O)CCCC(=O)NCC=C | 2.09%
O=C1NC[C@@H](c2ccccc2)OC(=O)[C@H](Cc2ccc(F)cc2)CC/C=C/C[C@H]1CC(=O)N(CCO)Cc1ccccc1 | 53.8% (active)
CCN(C(=O)CN1CCN(Cc2ccccc2)CC1)c1c(N)n(Cc2ccccc2)c(=O)[nH]c1=O | -0.83%
CCc1ccc2nc3sc(C(=O)Nc4nnc(CC)s4)c(N)c3cc2c1 | 32.2% (active)
Cc1ccc(NC(=O)CCCNC(=O)c2ccc(Cl)cc2)cc1S(=O)(=O)N1CCOCC1 | 2.83%
CC(=O)c1sc(NC(=O)CCN2C(=O)C3CC=CCC3C2=O)nc1-c1ccccc1 (stereo not drawn) | -3.33%
CC(Oc1ccc(Cl)cc1)c1ccnn1S(C)(=O)=O (stereo not drawn) | 29.6% (active)
CC1(C(=O)OCC(=O)Nc2ncc(Cl)cc2Cl)CC1(Cl)Cl (stereo not drawn) | 2.15%
O=C(Nc1ccc(F)cc1)C1CCCN(S(=O)(=O)c2ccc(-n3cnnn3)cc2)C1 (stereo not drawn) | 0.34%
Cc1ccc(S(=O)(=O)N2CCC(C(=O)N[C@@H](C)C(=O)NCc3ccco3)CC2)cc1 | 4.6%
C=CCn1c(C23CC4CC(CC(C4)C2)C3)n[nH]c1=S | 29.8% (active)
CCN(CC)CCn1c2ccc(Cl)cc2c2nc(C)sc21 | -5.01%
CC1CN(Cc2ccco2)C(=S)N(c2ccccc2)C1=O (stereo not drawn) | 5.61%
CCC1(CC)Cc2ccccc2-c2nc(CCl)[nH]c(=O)c21 | 4.98%
CCOC(=O)c1c(C)[nH]c2c1-c1ccccc1C(=O)C2=O | 46.4% (active)
COc1cccc(/C=N/Nc2ccc(S(=O)(=O)Nc3ccccc3C(=O)O)cc2[N+](=O)[O-])c1O | 32.2% (active)
CN(C(=O)c1ccc(NC(=O)Cc2cccc(NC(=O)C3CCN(C(=O)c4ccccc4)CC3)c2)cc1)C1CC1 | 4.32%
CSCc1cc(N2CCOCC2)nc(SCc2ccc(Cl)cc2Cl)n1 | 10.7%
Cc1cccc(OCCNC(=O)CSc2ccc(C(F)(F)F)cc2[N+](=O)[O-])c1 | 27.4% (active)
O=C(O)CCSc1nnc(-c2ccccc2)n1-c1ccccc1 | 24.4% (active)
COc1ccc(CCNC(=O)CN2CCC(n3nnc4cc(F)ccc43)CC2)cc1OC | 4.75%
Nc1ccn(C2CC(O)C(CO)O2)c(=O)n1 (stereo not drawn) | 4.72%

Compound | inhibition
CCN(CC)CCCC(C)n1c2nc(=O)[nH]c(=O)c-2nc2cc(Cl)ccc21 (stereo not drawn) | 26% (active)
Oc1ccc(N=Nc2nccs2)c(O)c1 | 35.3% (active)
CCOc1cc(/C=N/NC(=O)CN2CCCCC2)ccc1O | 1.96%
Cc1ccc(C(=O)N/C(=C/c2ccc(-c3cccc([N+](=O)[O-])c3)o2)C(=O)NCCCN(C)C)cc1 | 1.95%
C=C(C)c1cccc(C(C)(C)NC(=O)NC2CCCC2)c1 | 4.81%
Cc1cc2oc(=O)cc(CN3CCN(Cc4ccccc4)CC3)c2cc1C | -2.46%
CC1CN(Cc2ccccc2)C(=S)NC1=O (stereo not drawn) | 29.8% (active)
O=C(Nc1ccccc1)C1CC(=O)n2c(nc3ccccc32)N1 (stereo not drawn) | -1.27%
O=C(c1cccc(S(=O)(=O)N2CCCCCC2)c1)N1CCN(Cc2ccccc2)CC1 | 0.99%
O=C(Cn1cnc2ccccc21)Nc1ccccc1-c1ccccc1 | 5.45%
CC(NC(=O)Nc1cccc([N+](=O)[O-])c1)c1ccc2c(c1)OCO2 (stereo not drawn) | 0.41%
CCC(C)[C@H]1COCCS(=O)(=O)N1Cc1ccc(C)cc1 (stereo partly drawn) | 7.04%
CCCNC(=O)NC(=O)COC(=O)CC(NC(N)=O)c1ccc(Cl)cc1 (stereo not drawn) | 2.08%
O=C(CSc1ccc([N+](=O)[O-])cn1)Nc1ccc(N2CCOCC2)c(Cl)c1 | -0.87%
Cc1ccc(O)c(CNc2nc3ccccc3[nH]2)c1 | 0.09%
Cc1ccnc(SCC(=O)Nc2cccc(S(=O)(=O)N3CCOCC3)c2)n1 | 1.16%
O=C(N/N=C/c1cccnc1)c1ccc(NC(=O)c2ccc(F)cc2)cc1 | -2.15%
O=C(O)CSc1nnc(-c2ccc3c(c2)OCO3)n1-c1ccccc1 | 0.01%
Cn1c(=O)oc2cc(S(=O)(=O)NCCC(=O)NCc3ccccc3Cl)ccc21 | -3.01%
O=C(C1CCN(CC2CCCCC2)CC1)N1CCCC1 | 0.2%
O=C(COc1ccc(Cl)cc1)NCCS(=O)(=O)N1CCN(c2ccc(F)cc2)CC1 | 28.6% (active)
COc1cccc(C(=O)Nc2nnc(S(=O)(=O)N(C)c3ccccc3)s2)c1 | -2.38%
CC(C)CC(=O)Nc1nnc(S(=O)(=O)N(C)c2ccc(Cl)cc2)s1 | 26.6% (active)
O=C(O)CC/C(=C\c1cc2c(cc1Br)OCO2)c1nc2ccccc2s1 | 27.5% (active)

Compound | inhibition
Cc1ccc(N(CCC(=O)O)S(=O)(=O)c2cccc(C(F)(F)F)c2)cc1 | 19.6%
O=C(Oc1ccc2c(c1)CCC2)N1CCOCC1 | 2.56%
CCOC(=O)/C(C#N)=C/c1cn(CCC(=O)O)nc1-c1ccc(Br)cc1 | 2.11%
Cc1cc(C)cc(NC(=O)C(OC(=O)c2ccc(O)cc2)c2ccccc2)c1 (stereo not drawn) | -4.34%
O=C1C(Cl)=C(Oc2ccccc2)C(=O)c2ccccc21 | 33.9% (active)
COc1ccc(Br)cc1/C=N/Nc1ccc(S(=O)(=O)Nc2ccccc2C(=O)O)cc1[N+](=O)[O-] | 4.57%
O=C(Cc1ccccc1)Nc1cccc(NC(=O)c2ccccc2)c1 | 3.28%
O=C(C1CC1)N1CCN=C1SCc1ccc(Cl)cc1 | 10.5%
CC(NC(=O)CC1SC(N)=NC1=O)c1ccccc1 (stereo not drawn) | 3.61%
Cn1c(=O)c(=O)n(C)c2cc(S(=O)(=O)CCC(=O)N3CCCCC3)ccc21 | 5.13%
O=C(/C=C/c1ccccc1[N+](=O)[O-])OCC(=O)N1CCCC1 | 0.91%
COc1cc(C(=O)N2C(=O)c3cccc(N)c3C2=O)cc(OC)c1OC | 1.13%
Cc1ccc(CSc2nc(-c3ccccc3)c(C#N)c(=O)[nH]2)cc1 | 24.4% (active)
COc1ccc(-c2cc(C(F)(F)F)nc(S(C)(=O)=O)n2)cc1OC | -1.46%
COC(=O)c1sccc1NS(=O)(=O)c1ccc(F)cc1F | 0.87%
CCCCN(C(=O)CSCc1ccc(C)cc1)c1c(N)n(Cc2ccccc2)c(=O)[nH]c1=O | 8.05%
CCCc1cc(=O)n2[nH]c(SCc3ccccc3)nc2n1 | 13.6%
O=C(O)c1ccc(-n2cccc2)cc1O | 4.37%
CNC(=O)/C(=C\C=C\c1ccccc1)NC(=O)c1ccc([N+](=O)[O-])cc1 | -3.09%
O=C1/C(=C\c2ccc(O)cc2)CCC1CNc1ccc(Cl)cc1 (stereo not drawn) | -1.51%
Cc1ccc(CCN2CC(C(=O)NCCc3ccccc3)CC2=O)cc1 (stereo not drawn) | 7.51%
O=C(NCC(c1cccs1)N1CCOCC1)c1cc(Cl)ccc1[N+](=O)[O-] (stereo not drawn) | 5.77%
Cc1ccc(S(=O)(=O)NC(=O)N2CCCN(Cc3ccc(F)cc3)CC2)cc1 | 9.06%
CC(=O)CC(CC(=O)NC1CCCCC1)c1ccccc1 (stereo not drawn) | 5.22%

Compound | inhibition
CCCC1NC(=S)NC(C)=C1C(C)=O (stereo not drawn) | -9.47%
CCOCc1nnc(NC(=O)CSc2ccc(C)cc2)s1 | -28.2%
CC1(C)Cc2ccccc2-c2[nH]c(=S)[nH]c(=O)c21 | 26.1% (active)
C/C(Cn1nnc2ccccc21)=N\OC(=O)c1cc(F)c(F)cc1Cl | 25.1% (active)
CN(O)C(=S)c1ccccc1 | -1.16%
O=C(c1cccc(F)c1)N1CCC(O)(c2cccnc2)CC1 | 1.64%
CC(=O)N(C1=C(Cl)C(=O)c2ccccc2C1=O)c1ccc(C(=O)O)cc1 | 15.6%
Cc1nnc(NC(=O)CSc2nc(C3CCCCC3)nc3ccccc23)s1 | 0.98%
O=C(N/N=C\c1cccnc1)c1cc(-c2ccccc2)nc2c(Cl)cccc12 | -6.71%
O=c1[nH]c(CCl)nc2cc(-c3ccc(Cl)cc3)sc12 | 43.4% (active)
Cc1ccc(S(=O)(=O)NCCCn2ccnc2)cc1C(=O)NC(C)C | 2.08%
Nc1nc(SC23CC4CC(CC(C4)C2)C3)ns1 | 25.4% (active)
CN(CCCNC(=O)CN1C(=O)CC(C)(C)S(=O)(=O)c2ccccc21)C1CCCCC1 | 5.24%
Cc1c(C(=O)OCC(=O)N(CCC#N)c2ccccc2)oc2c1ccc1ccccc12 | -1.31%
NC(=O)COc1ccc(/C=N/NC(=O)C2CCCN2S(=O)(=O)c2ccc(Cl)cc2)cc1 (stereo not drawn) | 2.71%
CCOC(=O)[C@H]1[C@H]2COc3ccccc3[C@@H]2N2C(=O)CN(Cc3ccccc3)C(=O)[C@@]12C | -3.13%
Cn1cc(C2OC(=O)c3ccccc32)c2ccccc21 (stereo not drawn) | 0.55%
CCc1ccccc1NC(=O)Cc1cn(C)c2ccccc12 | 4.1%
O=C(CNC(=O)Cc1ccccc1)N=Nc1c(O)[nH]c2ccc(Br)cc12 | -1.85%
CCOC(=O)c1c(NC(=O)CSc2nnc(CN3CCOCC3)n2C)sc2c1CCCC2 | -1.06%
Cc1nn(-c2ccccc2)c(C)c1/C=N/NC(=O)CSc1nc2ccccc2c(=O)n1-c1ccccc1 | 2.37%
